Activity calls are given as the source filed them. How the source made its calls: active means hit-call score of the fitted dose curve at least 0.9, where 1 is the maximum; inactive means score below 0.9.

This experiment can be described thus: BSK_3C_Vis: BioMAP Diversity Plus: 3C Assay for Morphology Visualization (AID 2283025).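 Further: fitted both ways so gain or loss versus DMSO counts.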 The note with it: primary human endothelial cells (HUVEC). The procedure:
BSK_3C is a cell-based, multiplexed-readout assay that uses umbilical vein endothelium, a human vascular primary cell, with measurements taken at 24 hours after chemical dosing in a 96-well plate.BSK_3C_Vis is an assay component measured in the BSK_3C assay. It measures NA related to cell morphology using light microscopy technology.Data from the assay component BSK_3C_Vis was analyzed into 1 assay endpoint. This assay endpoint, BSK_3C_Vis, was analyzed with bidirectional fitting relative to DMSO as the negative control and baseline of activity. Using a type of morphology reporter, gain or loss-of-signal activity can be used to understand changes in the background control. Furthermore, this assay endpoint can be referred to as a secondary readout, because this assay has produced multiple assay endpoints where this one serves a background control function. To generalize the intended target to other relatable targets, this assay endpoint is annotated to the cell morphology intended target family, where the subfamily is cell conformation.
The levels of cell surface (or secreted, indicated by the prefix "s") biomarker endpoints were measured by ELISA. Overt cytotoxicity to cells in confluent adherent cultures (all systems other than the BT system) was assessed by measuring total protein levels using sulforhodamine B (SRB) staining in parallel cultures at the time of biomarker measurements, indicated as SRB endpoints. For proliferation assays for adherent cell types, individual cell types are cultured at sub-confluence and relative cell numbers quantified by SRB staining at time points optimized for each system (48 h: 3C and CASM3C systems; 72 h: BT and HDF3CGF systems; 96 h: SAg system). SRB was performed by staining cells with 0.1% SRB after fixation with 10% TCA and reading wells at 560 nm.Viability and proliferation of PBMC (T cells) was quantified by Alamar Blue reduction for the SAg and BT systems. For PBMC viability (referred to as PBMC Cytotoxicity within the assay endpoint names), cells were plated (75,000/well in a 96-well plate) and then chemical samples added for 1 h before addition of activators, SEB and TSST-1 (20 ng/mL final concentration each). Cells were incubated for 90 h. Then, Alamar Blue (20 uL/well) (Invitrogen, Cat DAL1100) was added for 6 h, and the plates were read with a fluorescence microplate reader at 546/580 nm (excitation/emission). For PBMC proliferation, cells were plated and activated as above but incubated for only 16 h prior to addition of Alamar Blue. Plates were read after 6 h.
In the case of `Nc1ccc(N)cc1`, the AC50 is 19.9 µM (active).
Consider `NC(=O)CCl`, for which the result was inactive.
The same measure, in the same setting: under `CC(C=O)Cc1ccc2c(c1)OCO2` (stereo not given) stands “inactive”.
With `Cc1cc(C(C)(C)c2ccc(O)c(C)c2)ccc1O`, the half-maximal activity concentration (AC50) was 18.7 µM (active).
Take `Oc1c(Br)cc(Br)cc1Br`: the result was inactive.
Consider `Cc1ccc2nc3sc(=O)sc3nc2c1`, for which the concentration at half-maximal activity (AC50) was 9.8 µM (active).
As for `CCCCCCCCCCCCN(C)C`, the result was inactive.
For `Cc1cc(Cl)ccc1OC(C)C(=O)O` (stereo not given), the result was inactive.
The same measure, in the same setting: under `O=C(O)COc1cc(Cl)c(Cl)cc1Cl` stands “inactive”.
The same measure, in the same setting: under `CCOP(=S)(OCC)SCS(=O)(=O)C(C)(C)C` stands “inactive”.
The same measure, in the same setting: with `Cc1ccc(OP(=O)(Oc2ccc(C)cc2C)Oc2ccc(C)cc2C)c(C)c1` the entry was “inactive”; with `Clc1cccc(Cl)c1`, “inactive”.
For the compound `C#CCOC(=O)/C=C(C)/C=C/CC(C)CCCC(C)C` (stereo not given), the AC50 is 39.8 µM (active).
With `C=CC(Cl)CCl` (stereo not given), the result was inactive.
In the case of `CCOC(=O)C(SP(=S)(OC)OC)c1ccccc1` (stereo not given), the AC50 was 37.5 µM (active).
On the same count and under the same terms, with `CC(C)N(C(=O)CCl)c1ccccc1` the figure was 14.5 µM (active).
Take `N#Cc1cccnc1`: the result was inactive.
`CC(C)(COCC1CO1)COCC1CO1` (stereo not given): the result was inactive.
The same measure, in the same setting: with `CCN(CC)C(=O)C(Cl)=C(C)OP(=O)(OC)OC` the entry was “inactive”; with `Oc1ccc(Cc2ccc(O)cc2)cc1`, “inactive”; with `COCC(=O)N(c1c(C)cccc1C)[C@H](C)C(=O)OC`, “inactive”.
For `CCOP(=O)(OCC)OC(=CCl)c1ccc(Cl)cc1Cl`, the half-maximal activity concentration (AC50) was 37.4 µM (active).
With `OC(Cc1ccccc1Cl)(Cn1cncn1)C1(Cl)CC1` (stereo not given), the outcome was inactive.
On to `O=S(=O)(c1ccc(Cl)cc1)c1cc(Cl)c(Cl)cc1Cl`, for which the AC50 is 13.6 µM (active).
With `CC(C)(C)c1cc([N+](=O)[O-])cc(C(C)(C)C)c1O`, the outcome was inactive.
The same measure, in the same setting: under `CC1(C)[C@H](C(=O)O[C@H](C#N)c2cccc(Oc3ccccc3)c2)[C@@H]1/C=C(\Cl)C(F)(F)F` stands “inactive”.
Same read-out and setting: under `Nc1c(Oc2ccccc2)cc(O)c2c1C(=O)c1ccccc1C2=O` stands “inactive”.
The same measure, in the same setting: under `CC(C)O.CC(C)O.OCCN(CCO)CCO.OCCN(CCO)CCO.[Ti]` stands “inactive”.
On to `C[C@]12CC[C@@H](O)C[C@@H]1CC[C@@H]1[C@@H]2CC[C@]2(C)C(=O)CC[C@@H]12`, for which the result was inactive.
In the case of `Oc1cc(Cl)c(Cl)cc1Cl`, the AC50 was 39 µM (active).
The same measure, in the same setting: under `N#CCCC(Br)(C#N)CBr` (stereo not given) stands 5.04 µM (active).
Take `Cc1cccc(OP(=O)(Oc2cccc(C)c2)Oc2cccc(C)c2)c1`: the result was inactive.
`Cc1ccccc1OP(=O)(Oc1ccccc1C)Oc1ccccc1C`: the concentration at half-maximal activity (AC50) is 12.5 µM (active).
On the same count and under the same terms, with `CCOC(=O)CCN(SN(C)C(=O)Oc1cccc2c1OC(C)(C)C2)C(C)C` the figure was 20 µM (active).
With `COc1ccccc1N`, the result was inactive.
On the same count and under the same terms, under `Cc1cc(C)cc(C)c1` stands “inactive”.
Same read-out and setting: under `c1ccc2sc(SNC3CCCCC3)nc2c1` stands “inactive”.
Turning to `c1ccc(-c2cccc(-c3ccccc3)c2)cc1`, the concentration at half-maximal activity (AC50) was 13 µM (active).
The same measure, in the same setting: under `O=S(=O)(C(Cl)(Cl)Cl)C(Cl)(Cl)Cl` stands 4.25 µM (active).
As to `CC(C)(C)c1ccccc1O`, the result was inactive.

A word on the AC50: it is the concentration at which the activity in the assay is half-maximal.

The values are drawn from PubChem BioAssay (EPA / NIEHS).
